Reference: PubChem BioAssay (EPA / NIEHS)
Records with an inconclusive call do not appear. The source made the active and inactive calls. The calls were made as follows: active = hit-call score of the fitted dose curve at least 0.9, where 1 is the maximum; inconclusive = response in the unintended direction; inactive = score below 0.9.

These molecules were tested on glucuronosyltransferase (UGT1A1), UGT1A1 (gene 54658) (assay: CLD_UGT1A1_6hr: CellzDirect (CLD) Gene Expression Assay for glucuronosyltransferase (UGT1A1) at 6 hours (AID 2283672)).
Method: CLD_6hr is a cell-based, multiplexed-readout assay that uses hepatocyte, a human liver primary cell, with measurements taken at 6 hours after chemical dosing in a 96-well plate.CLD_UGT1A1_6hr is one of 16 assay component(s) measured or calculated from the CLD_6hr assay. It is designed to make measurements of mRNA induction, a form of inducible reporter, as detected with chemiluminescence signals by Quantitative Nuclease Protection Assay (qNPA) technology.Data from the assay component CLD_UGT1A1_6hr was analyzed at the endpoint, CLD_UGT1A1_6hr, in the positive analysis fitting direction relative to DMSO as the negative control and baseline of activity. Using a type of inducible reporter, gain-of-signal activity can be used to understand changes in the reporter gene as they relate to the gene UGT1A1. Furthermore, this assay endpoint can be referred to as a primary readout. To generalize the intended target to other relatable targets, this assay endpoint is annotated to the transferase intended target family, where subfamily is glucuronosyltransferase.
Human hepatocyte cultures were treated daily for two consecutive days with fresh dosing solutions containing appropriate concentrations of the 320 ToxCast chemicals (chemical identities were blinded to CellzDirect and other ToxCast collaborators), vehicle control (0.2% DMSO), and positive control inducers as summarized in Table 1. Due to the large number of treatment groups and chemicals examined, the ToxCast chemicals were divided into two groups (spanning two independent cultures of hepatocytes from separate donor preparations (Hu778: ToxCast plates 1 and 2; Hu776: ToxCast plates 3 and 4). Each preparation of human hepatocyte cultures was treated with respective vehicle control, medium only control, set of six positive controls/reference chemicals for the five hepatic receptor pathways, and a subset of eight of the ToxCast chemicals (indoxacarb, pyrithiobac-sodium, norflurazon, cyhalofop-butyl, methomyl, thiram, acetochlor, and propiconazole). These replicate data, coupled with internal replicates designed within the blinded ToxCast chemical library, provided additional data to evaluate interindividual differences between hepatocyte preparations and their potential impact on chemical profiles.Cell morphology and integrity were evaluated using phase-contrast microscopy as an indicator of hepatocyte cell health (Tyson & Green, 1987). Cultures for each treatment group (i.e., media, vehicle [0.2% DMSO], positive control inducers [multiple concentrations], and the ToxCast chemicals [multiple concentrations]) were observed and cell morphology was assessed relative to vehicle control cultures at each harvest time point (0, 6, 24, or 48 h). […] Images were evaluated at the conclusion of the study to assess changes in cell integrity and account for the effects of chemical exposure on uncharacteristic changes in concentration-dependent gene expression profiles. The results from these determinations of apparent cytotoxicity were annotated (yes/no) alongside the corresponding qNPA data for reference.At the conclusion of each treatment period, hepatocyte cultures (96-well) were washed with 1 volume of HBSS, lysed by addition of 25 ul ArrayPlate lysis buffer (HTG, Tucson, AZ), and 70 ul/well of Denaturation Oil, denatured by incubation at 95C for 10 min, and frozen at approximately -70C until analysis by nuclease protection assay (qNPA) (Roberts et al., 2007). For qNPA analysis, cell lysates were thawed at 50C for approximately 30 min, qNPA probes were added, and samples were incubated at 95C for 10 min to begin the detection process by denaturing the target RNA, dissociating the duplexes and secondary structure hybridization. At the conclusion of the hybridization period, S1 nuclease reagent was added to each sample to digest all nonprotected nucleotides at 50C for 60-90 min. […]
For `COc1nn(CSP(=S)(OC)OC)c(=O)s1`, the outcome was “inactive”.
`CCS(=O)(=O)c1cccnc1S(=O)(=O)NC(=O)Nc1nc(OC)cc(OC)n1` was tested, and the outcome was “inactive”.
For `CN1CSC(=S)N(C)C1`, the outcome was “inactive”.
With `ClC1C(Cl)C(Cl)C(Cl)C(Cl)C1Cl` (stereo not given) the outcome was “inactive”.
For `CCc1ccc(C(=O)NN(C(=O)c2cc(C)cc(C)c2)C(C)(C)C)cc1`, the outcome was “inactive”.
In the case of `CCOc1nc(NC)nc(NC(=O)NS(=O)(=O)c2ccccc2C(=O)OC)n1`, the outcome was “inactive”.
In the case of `CC(C)OC(=O)Nc1cccc(Cl)c1`, the outcome was “inactive”.
`CC(C)N(C(=O)COc1nnc(C(F)(F)F)s1)c1ccc(F)cc1` was tested, and the outcome was “inactive”.
In the case of `CNC(=O)Oc1ccccc1OC(C)C`, the outcome was “inactive”.
For `O=C(O)CCCOc1ccc(Cl)cc1Cl`, the outcome was “inactive”.
For `CC(C)(C)C(O)/C(=C\c1ccc(Cl)cc1Cl)n1cncn1` (stereo not given), the outcome was “inactive”.
For `CCOCN(C(=O)CCl)c1c(C)cccc1CC`, the outcome was “inactive”.
`CNC(=O)Oc1cccc(N=CN(C)C)c1` was tested, and the outcome was “inactive”.
With `CCCN(CCC)c1c([N+](=O)[O-])cc(C(F)(F)F)cc1[N+](=O)[O-]` the outcome was “inactive”.
In the case of `O=C(NC(=O)c1c(F)cccc1F)Nc1ccc(OC(F)(F)C(F)OC(F)(F)F)c(Cl)c1` (stereo not given), the outcome was “inactive”.
For `Cc1[nH]c(=O)n(C(C)(C)C)c(=O)c1Cl`, the outcome was “inactive”.
With `Cc1cc(C)nc(NC(=O)NS(=O)(=O)c2ccccc2C(=O)OC2COC2)n1` the outcome was “inactive”.
`O=S1OCC2C(CO1)C1(Cl)C(Cl)=C(Cl)C2(Cl)C1(Cl)Cl` (stereo not given) was tested, and the outcome was “inactive”.
For `Oc1ccc(Cl)cc1Cc1ccccc1`, the outcome was “inactive”.
With `CCC(C)(NC(=O)c1cc(Cl)c(C)c(Cl)c1)C(=O)CCl` (stereo not given) the outcome was “inactive”.
With `CNC(=O)CSP(=S)(OC)OC` the outcome was “inactive”.
For `C[C@H]1[C@H](c2ccc(Cl)cc2)SC(=O)N1C(=O)NC1CCCCC1`, the outcome was “inactive”.
`O=[N+]([O-])/N=C1\NCCN1Cc1ccc(Cl)nc1` was tested, and the outcome was “inactive”.
In the case of `COP(=S)(OC)Oc1ccc(SC)c(C)c1`, the outcome was “inactive”.
In the case of `O=C(O)COc1ccc(Cl)cc1Cl`, the outcome was “inactive”.
`O=S(=O)(O)C(F)(F)C(F)(F)C(F)(F)C(F)(F)C(F)(F)C(F)(F)C(F)(F)C(F)(F)F` was tested, and the outcome was “inactive”.
In the case of `COP(=O)(OC)OC=C(Cl)Cl`, the outcome was “inactive”.
In the case of `COP(=S)(OC)Oc1ccc([N+](=O)[O-])cc1`, the outcome was “inactive”.
For `CCC(C)(C)C(=O)OC1=C(c2ccc(Cl)cc2Cl)C(=O)OC12CCCCC2`, the outcome was “inactive”.
With `O=[N+]([O-])c1c(Cl)c(Cl)c(Cl)c(Cl)c1Cl` the outcome was “inactive”.
With `CCN(CC)C(=O)SCc1ccc(Cl)cc1` the outcome was “inactive”.
For `CCCN(CCOc1c(Cl)cc(Cl)cc1Cl)C(=O)n1ccnc1`, the outcome was “inactive”.
For `Clc1ccccc1-c1nnc(-c2ccccc2Cl)nn1`, the outcome was “inactive”.
For `O=C(O)C(F)(F)C(F)(F)C(F)(F)C(F)(F)C(F)(F)C(F)(F)C(F)(F)F`, the outcome was “inactive”.
With `N#CN` the outcome was “inactive”.
`CC1(C)C(C=C(Cl)Cl)C1C(=O)OC(C#N)c1ccc(F)c(Oc2ccccc2)c1` (stereo not given) was tested, and the outcome was “inactive”.
In the case of `CCOC1Oc2ccc(OS(C)(=O)=O)cc2C1(C)C` (stereo not given), the outcome was “inactive”.
In the case of `CC(C)(C)C(O)C(Oc1ccc(Cl)cc1)n1cncn1` (stereo not given), the outcome was “inactive”.
`COC(=O)c1ccccc1CS(=O)(=O)NC(=O)Nc1nc(OC)cc(OC)n1` was tested, and the outcome was “inactive”.
In the case of `COC(=O)c1ccccc1S(=O)(=O)NC(=O)N(C)c1nc(C)nc(OC)n1`, the outcome was “inactive”.
